“And” between values parts separate entries of the source, which are not always exact repeats. Equal entries are not always repeated. Values without a mark were called inactive. Records with an inconclusive call do not appear. The source made the active and inactive calls. Unless noted, calls follow the shape of the dose curve; as a rule, active = well fitted inhibition curve with a large enough effect; inconclusive = small, poorly fitted or top-dose-only effect; inactive = flat fitted curve, though single readings scatter.

Test [1] in a line: Drug repurposing screens with cells derived from glioblastoma tumor samples (AID 1345199). Also: nearly all actives have a fitted effect of over 40% in size. Also: potency is read from the fitted curve at half-maximal effect. As to activity, negative = cell killing: % is scaled to controls: 0 for no effect and ±100 for the full control effect. The settings on record: GBM patient neurospheres viability, ATP luminescence, 48 h. In a few lines: (§1)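 Four patient lines of CD133+ GBM neurospheres were screened at several concentrations; hits were retested in those lines plus three slower-growing GBM lines, using 48-hour treatment and ATP-based viability.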

For another test, the system named is astro (control astrocytes). The description is as above. Particulars: viability, ATP luminescence, 48 h; series mostly up to 45.9 µM. In a few lines:
as §1

Test [2] deals with Nuclear receptor subfamily 1 group I member 2 (Rattus norvegicus) (UniProt Q9R1A7). In words: qHTS assay for small molecule activators of the rat pregnane X receptor (rPXR) signaling pathway (AID 651751; call rule not given here; also: 0% is about no effect). Particulars: rPXR reporter cells, luciferase (One-Glo), 24 h. For orientation: qHTS replaces the single test concentration by a dilution series.
Chain of Nuclear receptor subfamily 1 group I member 2 (Rattus norvegicus) (Q9R1A7 whole entry, looked up): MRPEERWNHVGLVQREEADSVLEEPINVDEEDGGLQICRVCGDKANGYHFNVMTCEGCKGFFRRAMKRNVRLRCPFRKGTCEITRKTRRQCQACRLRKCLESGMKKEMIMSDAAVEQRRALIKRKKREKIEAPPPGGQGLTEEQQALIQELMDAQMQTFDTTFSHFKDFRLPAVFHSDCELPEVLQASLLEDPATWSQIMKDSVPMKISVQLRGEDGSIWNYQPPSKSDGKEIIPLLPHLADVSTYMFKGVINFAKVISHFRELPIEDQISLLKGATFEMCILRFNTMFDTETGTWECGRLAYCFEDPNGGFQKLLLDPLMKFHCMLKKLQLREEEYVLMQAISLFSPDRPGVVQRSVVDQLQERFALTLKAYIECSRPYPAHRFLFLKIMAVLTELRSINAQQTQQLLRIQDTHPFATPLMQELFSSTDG
Test [3] can be described thus: qHTS assay for small molecule activators of the human pregnane X receptor (PXR) signaling pathway (AID 720659; call rule not given here; also: 0% is about no effect). The settings on record: DPX-2 HepG2 CYP3A4-luciferase, 24 h; series mostly up to 92.3 µM.
The mark [4] stands for this setting: at 46.1 µM (top of the series), tumour line C.
[5] abbreviates: at 45.9 µM (top of the series), tumour line B.
The mark [6] stands for this setting: at 45.9 µM (top of the series), tumour line D.

Turning to `O=[N+]([O-])c1cc(I)c(O)c(I)c1`, in test [1] (setting [4]), the activity, negative = cell killing is -4.29%. Further, the Potency in test [1] (tumour line A) was 25.1 µM (active); in test [1] (tumour line D), 22.4 µM (active); with astro it was 35.5 µM (active).

`CCC1(CC)C(=O)NC(=O)N(C)C1=O`: the results for the activity, negative = cell killing in test [1] (setting [5]), in test [1] (setting [6]) and in test [1] (setting [4]) were -3.71%, -23.6% and -31.1%, respectively. Also, the Potency result in the test on astro is “inactive”.

For `C[N+]1(C)[C@@H]2CC[C@H]1CC(OC(=O)c1c[nH]c3ccccc13)C2` (stereo partly drawn), the activity, negative = cell killing in test [1] (setting [5]) was -23.1%; in test [1] (setting [4]) it was -27.7%. For the same compound, in the test on astro, the Potency entry was “inactive”.

On to `CCCC(C)C1(CC)C(=O)NC(=O)NC1=O` (stereo not drawn), for which the results for the activity, negative = cell killing in test [1] (setting [5]), in test [1] (setting [6]) and in test [1] (setting [4]) were -11.9%, 0.152% and -8.48%, respectively. Besides, the Potency result in the test on astro is “inactive”.

On to `Clc1ccc(C(Cn2ccnc2)OCc2csc3c(Cl)cccc23)c(Cl)c1` (stereo not drawn), for which the activity, negative = cell killing in test [1] (at 20 µM (top of the series), tumour line C) was 2.67%; in test [1] (at 21.2 µM (top of the series), tumour line B), -18.1%. The Potency in test [1] (tumour line A) was 12.6 µM (active). The Potency result in the test on astro was “inactive”.

For the compound `O=C(OCCN1CCCCC1)C(O)(c1ccccc1)c1ccccc1`, the activity, negative = cell killing in test [1] (setting [5]) was -11.1%; in test [1] (setting [6]) it was -8.82%; in test [1] (setting [4]), -26.9%. Further, the Potency result with astro is “inactive”.

As to `CC[N+](C)(CC)CCOC(=O)C(O)(c1ccccc1)c1ccccc1`, the activity, negative = cell killing in test [1] (setting [5]) was -10.1%; in test [1] (setting [6]), -2.57%; in test [1] (at 46 µM (top of the series), tumour line A), -29.2%. Further, the Potency entry with astro is “inactive”.

As to `O=C(O)C(Cl)(Cl)Cl`, the values for the activity, negative = cell killing in test [1] (setting [5]), in test [1] (setting [6]) and in test [1] (setting [4]) were -5.78%, 4.24% and 3.74%, respectively. In the test on astro, the Potency entry was “inactive”. The max response in test [2] is 6.71% and 3.85%. Moreover, the outcome in test [3] was inactive.

Turning to `C[C@H]1CCC[C@H](O)CCCCCc2cc(O)cc(O)c2C(=O)O1`, the activity, negative = cell killing in test [1] (setting [4]) was 1.42%. Further, the Potency in test [1] (tumour line A) was 12.6 µM (active); in test [1] (tumour line D) it was 35.5 µM (active). In addition, in the test on astro, the Potency entry is “inactive”. Moreover, in test [2], the max response is -2.32%.

Take `N#CN`: the figures for the activity, negative = cell killing in test [1] (setting [5]), in test [1] (setting [6]) and in test [1] (setting [4]) were -13.5%, -4.31% and -5.37%, respectively. The Potency result with astro is “inactive”. In test [2], the max response was 6.95%. Also, the result in test [3] was inactive.

For the compound `Cc1cccc(C(C)c2cnc[nH]2)c1C` (stereo not drawn), the activity, negative = cell killing in test [1] (setting [5]) was -17.4%; in test [1] (setting [6]), 6.82%; in test [1] (setting [4]) it was -27%. Moreover, the Potency entry in the test with astro is “inactive”.

In the case of `C[C@@H]1[C@@H]2Cc3ccc(O)cc3[C@@]1(C)CCN2CC1CC1`, the activity, negative = cell killing was -1.24% in test [1] (setting [5]), -18.9% in test [1] (setting [6]) and 6.7% in test [1] (setting [4]). For the same compound, the Potency result in the test on astro was “inactive”.

On to `C[C@@H](Cc1ccccc1)NCCC(c1ccccc1)c1ccccc1`, for which, in the test on astro, the Potency entry is “inactive”.
